Results reported in PubChem BioAssay (NCATS).
Records with an inconclusive call do not appear. Activity calls are given as the source filed them. Calls come from the whole dose curve; as a rule, active = well fitted curve in the direction sought with a large enough effect; inconclusive = small, poorly fitted or top-dose-only effect, or another doubt; inactive = no such curve, though single readings can be large; an effect the other way counts as inactive or inconclusive.

Tests used:
[1] = Drug repurposing screens with cells derived from glioblastoma tumor samples (AID 1345199); settings: GBM patient neurospheres viability, ATP luminescence, 48 h; note: nearly all actives have a fitted effect of over 40% in size; note: potency is the fitted concentration of half-maximal effect
Procedure, shortened: (§1)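 Primary testing used CD133+ neurospheres from four GBM patients, seven concentrations, 48 h exposure and ATP-based viability; confirmation added three slower-growing patient lines.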

astro = control astrocytes; test: as above; settings: viability, ATP luminescence, 48 h; series mostly up to 45.9 µM
Procedure, shortened: as §1

Tov-21-G = test: Primary qHTS to identify gynecologic anti-cancer compounds using libraries of approved drugs and bioactive compounds (AID 1345084); settings: Gynecologic cancer cell panel viability, ATPlite luminescence, 48 h; series mostly up to 57.5 µM; note: nearly all actives have a fitted effect of over 55% in size
Procedure, shortened: (§2)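 Cell viability after 48 h drug treatment, ATPlite luminescence readout; five doses.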

Tov112D = test: as above; settings: Gynecologic cancer cell panel viability, ATPlite luminescence, 48 h; series mostly up to 57.5 µM
Procedure, shortened: as §2

[2] = at 45.9 µM (top of the series), tumour line B
[3] = at 45.9 µM (top of the series), tumour line D
[4] = at 46 µM (top of the series), tumour line A
[5] = at 46.1 µM (top of the series), tumour line C
% is set by controls: 0 for no effect and ±100 for the full control effect.

CCC(NC(C)C)C(O)c1ccc(O)c(O)c1 (stereo unspecified)
inactive: activity, negative = cell killing [1, 2] -1.77% | activity, negative = cell killing [1, 3] 12.5% | activity, negative = cell killing [1, 4] -20.2% | activity, negative = cell killing [1, 5] -19.2% | Potency (astro)

CC[C@H](C)C(=O)O[C@H]1CCC=C2C=C[C@H](C)[C@H](CC[C@@H]3C[C@@H](O)CC(=O)O3)[C@H]21
active: Potency (astro) 2 µM

C1CCc2nnnn2CC1
inactive: activity, negative = cell killing [1, 2] -2.41% | activity, negative = cell killing [1, 3] -3.11% | activity, negative = cell killing [1, 4] -28.5% | activity, negative = cell killing [1, 5] -27% | Potency (astro)

CC(=O)O[C@H]1C[C@@H]2CC[C@@H]3[C@H](CC[C@@]4(C)[C@H]3C[C@H]([N+]3(C)CCCCC3)[C@@H]4OC(C)=O)[C@@]2(C)C[C@@H]1[N+]1(C)CCCCC1
inactive: activity, negative = cell killing [1, 2] 7.88% | activity, negative = cell killing [1, 3] -21.6% | activity, negative = cell killing [1, 4] -27.9% | activity, negative = cell killing [1, 5] -11.1% | Potency (astro)

COc1cc2c(cc1OC)C(=O)C(CC1CCN(Cc3ccccc3)CC1)C2 (stereo unspecified)
inactive: Potency (Tov-21-G) | Potency (Tov112D) | Potency (astro)

C[C@@H]1C(=O)NC2=Nc3cccc(Cl)c3CN21
inactive: activity, negative = cell killing [1, 2] -5.98% | activity, negative = cell killing [1, 3] -24.2% | activity, negative = cell killing [1, 5] -18.1% | Potency (astro)

Cc1c(C)n(CCN(C)C)c2ccc(C(=O)OCCN(C)C)cc12
inactive: Potency (Tov-21-G) | Potency (Tov112D) | activity, negative = cell killing [1, 5] -23.7%
active: Potency ([1]; tumour line A) 10 µM

CNCCC=C1c2ccccc2CCc2ccccc21
inactive: activity, negative = cell killing [1, 5] -6.98%
active: Potency ([1]; tumour line A) 6.31 µM | Potency ([1]; tumour line B) 22.4 µM | Potency (astro) 11.2 µM
